ALDH1A1 inh: qHTS Assay for Inhibitors of Aldehyde Dehydrogenase 1 (ALDH1A1) | Purified ALDH1A1, NADH fluorescence, propionaldehyde substrate | Potency, µM (titrated, usually from 75.3 µM), inactives show at the top dose activity, negative = inhibition, most hits filed as inhibitors | 220,000 tested, 7.3% active;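 further: potency means the concentration at half of the fitted maximal effect; plate controls were no enzyme wells and a reference inhibitor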
HPGD inh: qHTS Assay for Inhibitors of HPGD (15-Hydroxyprostaglandin Dehydrogenase); 150,000 tested, 4.3% active; Potency, µM, for inactives: at the highest dose activity change, negative = inhibition, hits mostly inhibitors; AID 894, 2007; purified HPGD, NADH fluorescence kinetic, PGE2 substrate; 15-hydroxyprostaglandin dehydrogenase [NAD(+)] (Homo sapiens), P15428; further: potency means the concentration at half of the fitted maximal effect
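20 nM HPGD preincubated 15 min at room temperature with compound in 50 mM Tris-HCl pH 8, 0.01% Tween 20. Started with 1 mM NAD+ and 30 uM prostaglandin E2; NADH fluorescence (360/450 nm) read 5 times over 30-s intervals, last minus first.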
IMPase cell inh: qHTS Assay for Identifying the Cell-Membrane Permeable IMPase Inhibitors. CHO-M1 cells, IP1 accumulation, HTRF TR-FRET ratio. inhibition (IP1 accumulation), % at 46.1 µM. 120,000 tested, under 10 active. AID 901, 2007; active means well fitted curve in the direction sought with a large enough effect in the signal ratio, not every such curve was filed as active; inconclusive means small, poorly fitted or top-dose-only effect, or a change in a side signal; inactive means no such curve, though single readings can be large or run the other way; the % refers to the signal ratio;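 further: cells stimulated with carbachol in lithium chloride buffer; plate controls were DMSO basal wells for no effect and reference inhibitor wells for full effect; higher means more IMPase inhibition seen as more IP1 and lower FRET ratio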
Target sequence (P97697 whole entry, looked up): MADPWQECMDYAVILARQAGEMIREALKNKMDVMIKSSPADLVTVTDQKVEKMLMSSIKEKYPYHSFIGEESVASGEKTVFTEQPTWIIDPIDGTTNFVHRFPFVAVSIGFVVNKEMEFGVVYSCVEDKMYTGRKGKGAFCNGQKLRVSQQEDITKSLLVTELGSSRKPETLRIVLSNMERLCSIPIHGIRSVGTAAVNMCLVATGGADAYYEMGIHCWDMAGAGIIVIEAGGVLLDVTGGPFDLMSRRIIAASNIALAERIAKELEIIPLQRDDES
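Measured: the HTRF emission ratio (665/620 nm) plus the 620 nm donor channel, each fitted to the Hill equation to give AC50. Cells were CHO-M1 given compounds up to 46 uM and a 30 min carbachol stimulation at 37C.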
An asterisk follows results filed as active; [ ] = another dose, or the depositor's remark. An excerpt weighted towards active compounds, which were near 9% of everything screened. Unless noted, the call rests on the fitted dose curve; in most records, active means well fitted inhibition curve with a large enough effect (not every such curve was filed as active); inconclusive means small, poorly fitted or top-dose-only effect, or another doubt; inactive means no such curve, though single readings can be large or run the other way. Unless noted, on the % scale 0 is the no-effect control and ±100 the full control effect.

`CCOC(=O)c1cc(OC(=O)c2cc(OC)c(OC)c(OC)c2)n(-c2ccccc2)n1` gave IMPase cell inh -4.
`CC(=O)c1cc(NC(=O)c2ccccc2)c(=O)oc1C` gave ALDH1A1 inh 20µM*.
`O=C(CSc1nnc(-c2ccc(Cl)cc2)n1-c1ccc(Cl)cc1)N/N=C/c1ccco1` gave ALDH1A1 inh inconclusive, HPGD inh -18% and IMPase cell inh -3.
For Cc1nnc(C)n1N the results were ALDH1A1 inh 7%.
Screening CC(C)c1ccc(N(C(=O)c2csnn2)C(C(=O)NC(C)(C)C)c2ccncc2)cc1 (centres undefined) returned ALDH1A1 inh 2.2µM*, HPGD inh -13% and IMPase cell inh 8.
`COC(=O)c1ccc(-n2nnnc2SCC(=O)Nc2ccccc2C(=O)OC)cc1` gave ALDH1A1 inh -1%, HPGD inh -22% and IMPase cell inh 22.
Screening CCCCN1CCCC[C@H]1C(=O)Nc1c(C)cccc1C returned ALDH1A1 inh 5%, HPGD inh -9% and IMPase cell inh inconclusive.
For Clc1ccc2nc(-c3cccs3)c(Nc3ccc4c(c3)OCCO4)n2c1 the results were IMPase cell inh 8.
Screening COc1cc(O)c2c(=O)cc(-c3ccccc3)oc2c1 returned ALDH1A1 inh 6%, HPGD inh -4% and IMPase cell inh 6.
Screening Cc1cc(C)nc(NS(=O)(=O)c2ccc(NC(=O)c3ccc4c(c3)OCCO4)cc2)n1 returned ALDH1A1 inh 25µM*.
Screening Cc1cc2nc(C)n3c4ccccc4nc3n2n1 returned ALDH1A1 inh 6%, HPGD inh -4% and IMPase cell inh 7.
`CCOc1ccccc1-n1c(SCC(=O)NC)nnc1-c1ccco1` gave ALDH1A1 inh 7%, HPGD inh -5% and IMPase cell inh 3.
CC(=O)N1c2ccccc2C(C)(c2ccc(C)cc2)CC1(C)C (centres undefined) was read as IMPase cell inh -4.
Screening Cc1ccc(NC(=O)C2(C)Cc3ccccc3C(=O)O2)cc1 (centres undefined) returned ALDH1A1 inh 1%.
Cc1ccc(C)n1-c1sc2c(c1C#N)CCCC2 was read as ALDH1A1 inh -5%, HPGD inh -16% and IMPase cell inh 1.
For O=C(O)CSc1nnnn1C1CCCCC1 the results were ALDH1A1 inh -5%.
For CCOc1ccc(N=C(NC#N)SCC(=O)NC2CC2)cc1 the results were ALDH1A1 inh 2%, HPGD inh 2% and IMPase cell inh -1.
For Cc1ccccc1N1CC(O)(c2ccccc2)[N+]2=C1SCC2 (centres undefined) the results were ALDH1A1 inh 13µM*, HPGD inh -3% and IMPase cell inh -16.
C=CCc1cccc([C@@H]2[C@@H](C)CC[C@H]3C(=O)N4[C@@H](c5cc(OC)c(OC)c(OC)c5)c5[nH]c6ccccc6c5C[C@H]4C(=O)N23)c1 was read as ALDH1A1 inh -7% and HPGD inh -16%.
CC(=O)N1CCc2cc(S(=O)(=O)NCCCN3CCN(Cc4ccccc4)CC3)ccc21 was read as ALDH1A1 inh -6%, HPGD inh -2% and IMPase cell inh -1.
`CCCN1Cc2cccc(C(=O)NC(C)c3cccs3)c2C1=O` (centres undefined) gave ALDH1A1 inh 4µM*, HPGD inh -8% and IMPase cell inh -2.
`COc1cccc(/C=C/C(=O)OCC(=O)Nc2ccc(S(=O)(=O)N3CCCC3)cc2)c1` gave ALDH1A1 inh 7.1µM* and HPGD inh inconclusive.
COCCN1CCC(CNCc2cn(-c3cc(C)ccc3C)nc2-c2ccccc2)C1 (centres undefined) was read as ALDH1A1 inh -7%.
CCCc1nc(SCC(N)=O)[nH]c(=O)c1CC was read as ALDH1A1 inh -5%, HPGD inh -5% and IMPase cell inh -5.
CCCCNC(=S)N=Nc1c(O)n(Cc2ccccc2)c2ccccc12 was read as ALDH1A1 inh 20µM* and IMPase cell inh 1.
Screening COc1cccc(C2c3c(oc4cc(C)c(C)cc4c3=O)C(=O)N2CCCN(C)C)c1 (centres undefined) returned ALDH1A1 inh 28µM*, HPGD inh -11% and IMPase cell inh 7.
`COCCNC(=O)COC(=O)c1cccnc1SC` gave ALDH1A1 inh -1%.
